Bioassay records as filed in PubChem BioAssay.
FBW7 act = human FBW7 E3 ligase activation, primary screen; normalized activity (activation), % at 26.1 µM; AlphaScreen FBW7–phospho-cyclin E peptide binding, activator screen; AID 1259310; 650,000 compounds, 0.13% hits; Q969H0; in the data active = normalized activity above about 1.9%;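 also: purified mutant Fbw7 with reduced substrate affinity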
Target sequence (Q969H0 whole entry, looked up): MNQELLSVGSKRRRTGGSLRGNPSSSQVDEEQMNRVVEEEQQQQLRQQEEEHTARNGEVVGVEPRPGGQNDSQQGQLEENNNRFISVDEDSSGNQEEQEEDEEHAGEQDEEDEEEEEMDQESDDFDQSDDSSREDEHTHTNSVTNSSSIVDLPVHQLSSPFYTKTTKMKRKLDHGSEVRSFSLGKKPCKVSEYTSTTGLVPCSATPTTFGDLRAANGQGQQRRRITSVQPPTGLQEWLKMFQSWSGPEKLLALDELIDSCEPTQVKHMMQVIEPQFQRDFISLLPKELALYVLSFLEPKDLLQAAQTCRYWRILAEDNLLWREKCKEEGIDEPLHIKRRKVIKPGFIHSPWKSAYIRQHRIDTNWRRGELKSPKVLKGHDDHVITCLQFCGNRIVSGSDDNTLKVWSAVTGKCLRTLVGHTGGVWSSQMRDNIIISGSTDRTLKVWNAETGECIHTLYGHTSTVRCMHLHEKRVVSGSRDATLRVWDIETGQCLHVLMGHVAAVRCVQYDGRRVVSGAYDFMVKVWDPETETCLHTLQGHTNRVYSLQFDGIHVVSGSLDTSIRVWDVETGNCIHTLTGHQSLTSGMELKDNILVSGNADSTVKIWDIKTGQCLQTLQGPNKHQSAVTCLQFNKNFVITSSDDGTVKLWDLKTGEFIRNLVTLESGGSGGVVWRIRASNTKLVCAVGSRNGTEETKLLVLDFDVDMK
MITF primary = inhibitors of human MITF; AlphaScreen MITF homodimerization, bead proximity signal; inhibition, % at 2.6 µM; 650,000 compounds, 0.91% hits; AID 1259374; in the data active = inhibition above about 50%;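 also: 0% = vehicle wells with protein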
GPR151 ag = activates the human receptor GPR151 | AID 1508602 | Q8TDV0 | PathHunter beta-arrestin GPR151 cells, luminescence | 650,000 compounds, 1% hits | activation, % at 11.2 µM; in the data active = activation above about 4.9%;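 also: 0% = median of compound wells and 100% = cells with positive control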
TEAD-YAP block = TEAD-YAP interaction inhibition; inhibition, % at 9.12 µM; HEK-TIYL cells, TEAD-Gal4/YAP UAS-luciferase luminescence; 640,000 compounds, 1.4% hits; in the data active = inhibition above about 32%;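 also: 0% = median of test compound wells and 100% = reference inhibitor wells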
GPR151 conf act = confirmation of human GPR151 activators; shares compounds with GPR151 ag; 6,700 tested, under 10 active; GPR151 PathHunter beta-arrestin cells, luminescence, 90 min; % of EA-reagent control over plate median; AID 1508609; activation, % at 11.2 µM;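 active = mean percent activation across replicates above the confirmation screen cutoff of 4.91%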
GPR119 counter = GPR119 activation, counter-screen for GPR151 activators | shares compounds with GPR151 ag | GPR119 PathHunter beta-arrestin cells, luminescence, 90 min; 0 = compound-well median, 100 = enzyme-acceptor control | activation, % at 11.2 µM | 6,700 compounds, 0.3% hits | AID 1508611;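 active = mean percent activation in the counterscreen above 29.09%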;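 also: counterscreen on off-target GPR119 to flag nonselective hits from the GPR151 activator screen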
* = called active by the depositor; · = no result given. Sampled rows, rich in hits. Any-hit rate of the full collection: about 3.4%.

SMILES	FBW7 act	MITF primary	GPR151 ag	TEAD-YAP block	GPR151 conf act	GPR119 counter
Cc1ccc(-n2ncc3c(=O)n(Cc4cccnc4)cnc32)cc1	0	15	6.6*	-14	0	0
Cc1cc(C)c2nc(C)cc(NCc3ccco3)c2c1	0	20	0	13	·	·
CSc1ccc(/C=N\NC(=O)CNc2ccc(C)cc2)cc1	0	6	5.8*	-3	0	-12
Cc1ccc(NC(=O)CC2(CC(=O)O)CCCCC2)c(C)c1	0	15	5.7*	-3	0	8
O=C(Nc1cccc2ccccc12)N1CCN(c2ccc(F)cc2)CC1	0	-9	11*	-1	0	-5
O=[N+]([O-])c1ccc(Oc2ccc(S(=O)(=O)Nc3ccc(F)cc3)cc2)cc1	0	4	7.5*	36*	1	-5
CC(C)[C@@H]1NC(=O)[C@@H]2C[C@H](NCc3cn(C)nc3-c3ccccc3)CN2C1=O	0	-4	13*	-6	4	14
O=C(Nc1c(Cl)cccc1Cl)c1cccc([N+](=O)[O-])c1	0	26	-1	-2	·	·
CCOC(=O)c1cccc(NC(=O)c2ccccn2)c1	0	0	-4	-36	·	·
Cn1c(=O)c2c(NC(=O)c3c(F)cccc3F)ccnc2n(C)c1=O	0	6	10*	1	-1	3
CCOc1cc(/C=N/N=C2/NC(=O)CS2)ccc1OC(=O)c1ccc(OC)cc1	0	7	1	-14	·	·
CCOC(=O)c1c(NC(=O)C(C)Sc2nnc(CNC(=O)c3ccccc3F)n2CCc2ccccc2)sc2c1CCC2 (stereo not given)	0	10	-1	14	·	·
COc1ccc(-c2nnc3ccc(SCC(=O)NCCc4ccccc4)nn23)cc1	0	-8	-1	-4	·	·
Cc1ccccc1C(=O)Nc1sc2c(c1C(=O)O)CCC(C(C)(C)C)C2 (stereo not given)	0	-7	0	13	·	·
CC(CN1CCc2nnc(CNC(=O)c3ccncc3)n2CC1)c1ccccc1 (stereo not given)	0	1	0	1	·	·
COc1ccc(C(=O)NC(=S)NCc2ccccc2)cc1	0	17	11*	-2	0	-2
COc1cc(-c2nc(-c3ccccc3)c(-c3cccs3)[nH]2)cc(OC)c1OC	0	-5	5.0*	-3	-1	-5
O=C(O)C(O)C(O)C(O)C(O)C(=O)O (stereo not given) (tested in a mixture with another compound)	0	-4	0	·	·	·
CC(C)(C)c1[nH]nc2c1C(c1ccsc1)C(C#N)=C(N)O2 (stereo not given)	0	7	6.6*	2	1	2
Nc1nc2ccc(OC(F)(F)F)cc2s1	0	-8	-2	-18	·	·
COc1ccc(Cl)cc1C(=O)Nc1ccc(N2CCCCS2(=O)=O)cc1	0	-6	9.0*	-8	0	4
O=C(Cc1ccc(N2CCC(NCCn3ccnc3)CC2)cc1)N1CCCC1	0	1	0	-9	·	·
CC(C)[C@H]1NC(=O)[C@@H]2C[C@H](NCc3cccc(F)c3)CN2C1=O	0	12	0	8	·	·
CCNC(=O)N1CCN(c2nccnc2NS(=O)(=O)c2cccc3cccnc23)CC1	0	-23	0	5	·	·
O=c1cc(-c2ccccc2)[nH]n1-c1nc2ccccc2[nH]1	-1	40	-1	16	·	·
SMILES	FBW7 act	MITF primary	GPR151 ag	TEAD-YAP block	GPR151 conf act	GPR119 counter
O=C(c1ccco1)N1CCN(C(=O)c2cc3c(ccc4ccccc43)oc2=O)CC1	0	8	1	1	·	·
COc1ccc(N2CCN(Cc3nc(N)c4cc(C)ccc4n3)CC2)cc1	-1	3	2	-5	·	·
COc1ccc(C(=O)Nc2ccc(C(=O)N/N=C/c3ccc(O)cc3O)cc2)cc1	0	-3	8.6*	-6	0	3
Cc1cccc(NC(=O)c2cc3n(n2)C(C(F)(F)F)CC(c2ccc(Cl)cc2)N3)c1 (stereo not given)	0	8	0	-7	·	·
CCOC(=O)c1sc(NC(=O)C2CC2)nc1C	0	-5	13*	8	1	5
Cc1ccc(-n2c3c(cc(C(=O)Nc4ccc5c(c4)OCCO5)c2=O)C(=O)CCC3)cc1	0	10	5.0*	16	0	1
COc1ccc(C2=NN(C(=O)CSc3nnc(CNC(=O)COc4ccccc4)n3-c3ccc(F)cc3)C(c3ccc(F)cc3)C2)cc1 (stereo not given)	0	-8	0	-4	·	·
COc1ccc(CCN(C)C2CCCN(Cc3ccncc3)C2)cc1OC (stereo not given)	0	-14	9.1*	3	0	4
COc1ccc2nc(C)[nH]c2c1	0	-9	5.2*	5	-1	-6
CC(C)[C@@H](CO)Nc1ccc2ncc(-c3cccc(F)c3)n2n1	0	-9	0	14	·	·
COc1cccc(-c2cc(C(=O)Nn3cnnc3)c3ccccc3n2)c1	0	0	5.1*	11	0	1
Cc1cc(N=Cc2nc(-c3ccc(Br)cc3)oc2O)no1	0	19	0	-2	·	·
Cc1no[n+]([O-])c1COc1ccccc1C=C1C(=O)NC(=S)NC1=O	0	29	6.2*	-1	0	-1
COc1ccc(CNC(=O)c2ccc(NS(C)(=O)=O)cc2)cc1	0	-2	4.9*	4	1	12
CC(C)Cc1ccc(C#N)c(SC2CC(=O)N(c3ccccc3)C2=O)n1 (stereo not given)	0	-7	7.5*	-33	0	-2
CCc1ccc2[nH]c3nc(N/N=C/c4cccc(O)c4)nnc3c2c1	0	16	6.7*	-8	-1	2
Cn1c(C(=O)Nc2nccs2)cc2sccc21	0	-1	2	-22	·	·
CCOc1cc(/C=N/NC(=O)c2cc(C(C)C)[nH]n2)ccc1O	0	6	-1	6	·	·
Cc1c(C(=O)Nc2ccc3oc(-c4cccnc4)nc3c2)cccc1[N+](=O)[O-]	0	14	11*	-3	-1	0
COCCCNS(=O)(=O)c1ccc2[nH]c(=O)[nH]c2c1	0	-3	6.0*	-6	1	16
O=C(CN1C(=O)C2C3C=CC(C3)C2C1=O)N1CCN(c2ccccc2)CC1 (stereo not given)	0	15	5.5*	-3	0	0
COCCOC(=O)c1[nH]c2c(c1C)C(=O)C(C(=O)OC)C(C)C2 (stereo not given)	0	-15	-1	-10	·	·
